# Results from the supplement of paper PMC7530171.
# Counter-ions that a name gives are not always drawn. ± gives the standard deviation.
# Tested on: THP-1
# Experiment: THP-1 cell loss relative to DMSO control; higher = more host cell loss (toxicity); extreme values may be limits of the assay
# Settings: 10 µM; 4 days; infection: M. tuberculosis H37Rv
# Experimental: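 OICR kinase inhibitor library screened in duplicate at 10 uM against M. tuberculosis-infected THP-1 macrophages, 4 days at 37 C. THP-1 cell loss (cytotoxicity or loss of adherence) was quantified from Hoechst-stained nuclei counts by high-content imaging and normalised to the 1% DMSO control; 100 = complete loss of host cells.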
row,SMILES,THP-1 cell loss
1,c1ccc(-c2n[nH]c3c2oc2ccccc23)cc1,9.81 ± 5.6%
2,CN(c1ccccc1CNc1nc(Nc2ccc3c(c2)CC(=O)N3)ncc1C(F)(F)F)S(C)(=O)=O,100%
3,CC(C)c1cc(/C=C(\C#N)C(=O)NCCCc2ccccc2)cc(C(C)C)c1O [Tyrphostin SU 1498],30.1 ± 12%
4,CCCS(=O)(=O)Nc1ccc(F)c(C(=O)c2c[nH]c3ncc(Cl)cc23)c1F,11.5 ± 14%
5,CCN(CCCOc1ccc2c(Nc3cc(CC(=O)Nc4cccc(F)c4)[nH]n3)ncnc2c1)CCOP(=O)(O)O,7.93 ± 5.5%
6,Fc1ccc(Cl)cc1-c1nc(Nc2ccncc2)c2nccnc2n1,7.31 ± 3.9%
7,Cc1ccc(Nc2nccc(N(C)c3ccc4c(C)n(C)nc4c3)n2)cc1S(N)(=O)=O [Pazopanib hydrochloride],100%
8,COc1cc(OC2CCN(C)CC2)ccc1Nc1ncc2c(n1)n(C1CCCC1)c(=O)n2C,87.6 ± 18%
9,COc1cc(O)c2c(c1)/C=C/C[C@H](O)[C@H](O)C(=O)/C=C\C[C@H](C)OC2=O [(5Z)-7-Oxozeaenol],100%
10,CN(c1ncccc1CNc1nc(Nc2ccc3c(c2)CC(=O)N3)ncc1C(F)(F)F)S(C)(=O)=O,100%
11,O=[N+]([O-])c1ccc(-c2nc(-c3ccc(F)cc3)c(-c3ccncc3)[nH]2)cc1,17 ± 3.5%
12,CN(C)CCOc1cc(-c2cn[nH]c2)ccc1NC(=O)C1COc2ccccc2O1 (stereo not given),0%
13,COc1cc(C[C@H]2C(=O)OC[C@@H]2Cc2ccc(OC)c(OC)c2)ccc1O [Arctigenin],35 ± 18%
14,Cc1cc(Nc2cc(CN3CCOCC3)c3nc(C)c(Cc4ccc(Cl)cc4F)n3n2)n[nH]1,100%
15,COc1ccc(C(=O)Nc2sc3c(c2C(N)=O)CCCC3)cc1OC,100%
16,COc1cc(Oc2ccnc3cc(OC)c(OC)cc23)ccc1NC(=O)NC(C)c1nccs1 (racemic),10.7 ± 4.6%
17,Cc1ccc(-n2nc(C(C)(C)C)cc2NC(=O)Nc2ccc(OCCN3CCOCC3)c3ccccc23)cc1,50 ± 71%
18,N#CCc1ccc(Nc2nc(Nc3cc(C4CCC4)[nH]n3)c3ccccc3n2)cc1,100%

row,SMILES,THP-1 cell loss
1,Cc1cc2c(F)c(Oc3ncnn4cc(OC[C@@H](C)O)c(C)c34)ccc2[nH]1 [Brivanib],25.4 ± 0.91%
2,Nc1[nH]nc2nc3ccccc3nc12,3.97 ± 5.6%
3,Cc1cnc(Nc2ccc(OCCN3CCCC3)cc2)nc1Nc1cccc(S(=O)(=O)NC(C)(C)C)c1,100%
4,CC[C@@H]1/C=C(\C)C[C@H](C)C[C@H](OC)[C@H]2O[C@@](O)(C(=O)C(=O)N3CCCC[C@H]3C(=O)O[C@H](/C(C)=C/[C@@H]3CC[C@H](Cl)[C@H](OC)C3)[C@H](C)[C@@H](O)CC1=O)[C@H](C)C[C@@H]2OC [Pimecrolimus],28.5 ± 3%
5,COc1cc(OC)c(C=C2C(=O)Nc3ccccc32)c(OC)c1,45.3 ± 6.7%
6,NC(=O)Nc1cc(-c2cccc(F)c2)sc1C(=O)N[C@H]1CCCNC1,84.2 ± 22%
7,N#CC(c1ccnc(NCCc2cccnc2)n1)c1nc2ccccc2s1 (stereo not given),100%
8,CN1CCC(Nc2ncc3ncnc(Nc4ccc(F)c(Cl)c4)c3n2)CC1 [BIBX 1382 dihydrochloride],17.8 ± 14%
9,Cc1cc(Nc2cc(N3CCN(C)CC3)nc(/C=C/c3ccccc3)n2)n[nH]1,70.7 ± 19%
10,O=C1NC(=O)c2c1c(-c1ccccc1)cc1[nH]c3ccc(O)cc3c21,77.75 ± 0.7%
11,O=C1NC(=O)[C@@H](c2cn3c4c(cccc24)CCC3)[C@@H]1c1c[nH]c2ccccc12,43.4 ± 7.2%
12,Cn1cc(-c2ccc3nnc(Sc4ccc5ncccc5c4)n3n2)cn1,10.4 ± 3.7%
13,CNC(=O)c1cc(Oc2ccc(NC(=O)Nc3ccc(Cl)c(C(F)(F)F)c3)cc2)ccn1 [Sorafenib],100%
14,CC(C)CC(=O)Nc1n[nH]c2c1CN(C(=O)C1CCN(C)CC1)C2(C)C,100%
15,Oc1ccc(Nc2nc(-c3ccc(Cl)cc3)cs2)cc1,100%
16,C=CCn1c(=O)c2cnc(Nc3ccc(N4CCN(C)CC4)cc3)nc2n1-c1cccc(C(C)(C)O)n1,37 ± 4.8%
17,Nc1nccc(-c2c(-c3ccc(F)cc3)ncn2C2CCCCC2)n1,75 ± 8.6%
